PubChem BioAssay (NCI)
The panel holds about 79,000 compounds, 15% with a hit somewhere; the sample as a whole holds those more often. Unmarked numbers belong to inactive results. Active and inactive are the calls of the source. Rule as the data show it: active = growth inhibition above about 70%; inactive = the rest.

Experiments:
[1] = NCI Yeast Anticancer Drug Screen. Data for the rad50 strain (AID 155);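 also: 0% = growth of vehicle-only cultures of the same strain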; settings: S. cerevisiae rad50 strain growth inhibition; at 50.0 µM; hits give high values
Outline: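 Growth of the mutant yeast was measured after compound exposure and referenced to vehicle-treated cultures.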

[2] = NCI Yeast Anticancer Drug Screen. Data for the mec2-1 strain (AID 157); settings: S. cerevisiae mec2-1 strain, at 50.0 µM, hits give high values
Outline: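 Vehicle-treated cultures served as reference for growth inhibition of compound-exposed mec2-1 yeast.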

[3] = NCI Yeast Anticancer Drug Screen. Data for the sgs1 mgt1 strain (AID 161);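 also: 0% = growth of cultures given vehicle only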; settings: S. cerevisiae sgs1 mgt1 strain, at 50.0 µM, hits give high values
Outline: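 Genetically altered yeast, compound exposure, growth inhibition relative to vehicle.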

[4] = NCI Yeast Anticancer Drug Screen. Data for the cln2 rad14 strain (AID 165);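 also: 0% = growth equal to vehicle treated cultures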; settings: S. cerevisiae cln2 rad14 strain, at 50.0 µM, hits give high values
Outline: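 Each compound was tested on cln2 rad14 yeast. Inhibition of growth was calculated against vehicle-exposed controls.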

[5] = NCI Yeast Anticancer Drug Screen. Data for the bub3 strain (AID 167); settings: S. cerevisiae bub3 mutant strain, at 50.0 µM, hits give high values
Outline: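 Whole-cell yeast assay. The mutant strain was incubated with compounds, and growth inhibition was determined by comparison with vehicle-treated cells.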

[6] = NCI Yeast Anticancer Drug Screen. Data for the mlh1 rad18 strain (AID 175); settings: S. cerevisiae mlh1 rad18 strain growth inhibition; at 50.0 µM; hits give high values
Outline: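 Vehicle-treated cultures served as the reference for growth inhibition in a yeast strain carrying DNA damage repair alterations exposed to each compound.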

Compound | growth inhibition [1] | growth inhibition [2] | growth inhibition [3] | growth inhibition [4] | growth inhibition [5] | growth inhibition [6]
CC(NC(=O)NC(C)(C)C)c1ccccc1 (stereo not given) | 3.05% | -12.9% | -5.05% | -37% | 5.2% | 4.1%
CSC1(C)C(=O)Nc2cc([N+](=O)[O-])ccc21 (stereo not given) | 1.7% | -11.1% | 0.6% | -14.2% | -32.5% | -5.55%
O=C(O)Cc1ccccc1Cl | 24.4% | 32.1% | 6.55% | -23.9% | 14.8% | 17.9%
N#Cc1c2c(c(N3CCCCC3)n3c1nc1ccccc13)CCC2 | 19.4% | 13.9% | 26.8% | 8% | 19.9% | 19.9%
CC(C)(C)c1ccc(O)c(CN(Cc2cc(C(C)(C)C)ccc2O)c2ccccc2)c1 | 44.4% | 26.9% | 21.6% | -2.2% | 62% | 54.8%
COc1ccc(OC)c(/C=C/c2ccc(NC(=O)C(Cl)(Cl)Cl)cc2)c1 | -11.1% | -3.8% | -12.2% | -36.3% | -2.55% | 10.2%
NNc1cn[nH]c(=O)c1Cl | -16.6% | -28.2% | -10.1% | 4.4% | -3.85% | -26.4%
CCOC(=O)Cc1[nH]c(C(=O)OCC)c(CC(=O)OCC)c1C(=O)OCC | 6.3% | 8.45% | 8.3% | -4.2% | 0.1% | 15.7%
COC1(OC)C2(Cl)CCC1(Cl)C(OC(C)=O)C2 (stereo not given) | -21.4% | -5% | 4.65% | 26.8% | -8% | -10.7%
COc1ccc2oc(=N)c(C(=O)NCc3ccccc3)cc2c1 | -4% | -0.85% | -19.1% | -6.35% | -34.1% | -24.6%
C/C(=C/C(C)O)c1ccccc1 (stereo not given) | -13.6% | -3.85% | -15.2% | 4.9% | -6.1% | -6.9%
O=C(O)c1ccc(S(=O)(=O)c2ccccc2[N+](=O)[O-])cc1 | -12.9% | -10.3% | -35.8% | -19% | -12.1% | -38.6%
CNC(CCc1ccccc1)C(=O)O (stereo not given) | 1.9% | -1.25% | 8.4% | -7.3% | 4.4% | 2.7%
Cc1ccc(O)c(C(C)(C)C)c1 | 14.9% | -8% | 20.4% | 21.3% | -0.65% | 8.5%
NS(=O)(=O)c1ccc(NC(=O)CCl)cc1 | 6.5% | -6.8% | -1.9% | 11.7% | 3.3% | -15.9%
CNOCc1ccc(C(=O)NC(C)C)cc1 | 12.2% | 17.6% | 2.8% | -30.9% | 11.7% | 17.5%
CC1(C)OC(C)(C)c2c1nnc(-c1ccccc1[N+](=O)[O-])[n+]2[O-] | 8.1% | 11.5% | 22.4% | 12.8% | 26.9% | 14.1%
CCc1cccc(CC)c1NC(=O)c1ccc(C)cc1 | -6.25% | -30% | 9.4% | 7.2% | -1.35% | -4%
Cc1cccc(NC(=O)CCl)c1C | -18.1% | -37.6% | -7.65% | 11.8% | -21.9% | -3.7%
COc1ccc(N2CCN(CC(O)COc3ccc(C(=O)Cc4ccccc4)cc3)CC2)cc1 (stereo not given) | 96.4% (active) | 96.8% (active) | 99% (active) | 86.6% (active) | 91% (active) | 96.7% (active)

Compound | growth inhibition [1] | growth inhibition [2] | growth inhibition [3] | growth inhibition [4] | growth inhibition [5] | growth inhibition [6]
O=C1OCC/C1=C\c1cccc([N+](=O)[O-])c1 | 10.4% | 14.4% | 11.2% | -42.7% | 22.5% | 26.9%
CNC(=S)NNC1=NCCCN1 | -48.5% | -10.2% | -25.9% | 13.8% | 9.75% | -9.9%
O=C(O)c1ccc(F)cc1F | 6.25% | -15.9% | 11.3% | -32.7% | -3.75% | 2.85%
c1ccc(CN2CCCNCC2)cc1 | 9.55% | -1.4% | -0.25% | -11.8% | 4.7% | -0.05%
O=C1C(c2ccccc2)=C(c2ccccc2)c2ccccc21 | -8.2% | 19.6% | 21% | -18.4% | 32% | 14.4%
CC(=O)Oc1cc(OC(C)=O)c2c(c1)OC(c1ccc(OC(C)=O)c(OC(C)=O)c1)CC2=O (stereo not given) | 21.4% | 3.8% | 18.3% | 3.95% | 3.85% | 28%
O=c1[nH]nc(-c2ccccc2)n1-c1ccncc1 | -4.65% | 0.3% | -6.45% | -4.65% | 12.7% | 0.65%
COC(=O)CC(c1ccccc1)N1CCOCC1 (stereo not given) | -12.3% | 19.4% | -10.2% | -20.4% | 7.35% | 12.8%
Cc1c2c(=O)oc3ccc(Cl)cc3c2nn1-c1ccccc1 | -13.9% | -9.4% | -11.8% | -7.8% | -25.7% | -9.65%
CN(C)Cc1ccccc1C=C(c1ccccc1)c1ccccc1 | 3.05% | 0.65% | -6.2% | -37.9% | 0.55% | -9.8%
CCCCNc1nc2nc[nH]c2c(=O)[nH]1 | -5.45% | -6.3% | -13.2% | -2.25% | -29.1% | -48%
CC(C)=C1CCC(CN2CCOCC2)C1=O (stereo not given) | 25.2% | 16.4% | 23.1% | 19.6% | -2.6% | 87% (active)
COC(=O)C(=O)c1c(-c2cccnc2)[nH]c2ccccc12 | 7.3% | -7.1% | 1.05% | -9.05% | 13.2% | 4%
CC(=O)OCC1OC(N2C(c3ccccc3)=CC(c3cccs3)C(C#N)=C2S)C(OC(C)=O)C(OC(C)=O)C1OC(C)=O (stereo not given) | 27.4% | 28.9% | 40.6% | 18% | 46.2% | 23.3%
C=CCNC(=S)N1CC(C)C(=O)Nc2ccccc21 (stereo not given) | -26.1% | -18.2% | -29.9% | 6.6% | 11.3% | -14.4%
O=S(=O)(O)CNc1ccc(Cl)cc1 | 15.8% | -12.7% | 4.05% | -29.7% | -23.1% | 4.05%
Cc1nn(-c2ccccc2)c(=O)n2c1nc1ccccc12 | -2% | -9.5% | 20.9% | -43.1% | 26.8% | 11.9%
Cc1cccc(NC(=O)/C(=N\NC(C)(C)C)C2NC(=S)NC2=O)c1C (stereo not given) | -2.25% | -29.8% | -38.5% | -6.6% | -16.4% | -39.1%
N#CCCC(CC#N)C1([N+](=O)[O-])CCCCC1 (stereo not given) | 23.8% | 29.2% | 7.85% | 53.1% | 32.8% | 3.55%
CCCCC(CC)OC(=O)Cc1ccccc1 (stereo not given) | 10.9% | -4.25% | 13.1% | -6.5% | -4.45% | 16.5%
